SMILES strings stand for the structures. Where “and” joins values, the source holds several entries; their conditions need not be identical. Identical values can stand only once. Calls of active or inactive are those of the source. A call without a number means that no potency is given here. Calls follow the shape of the full dose curve.
Potency is read from the fitted curve at half-maximal effect.

For the experiment, the target named is Estrogen receptor (Homo sapiens) (UniProt P03372). Briefly: qHTS assay to identify small molecule agonists of the estrogen receptor alpha (ER-alpha) signaling pathway in the presence of an antagonist (AID 1259383). Also: nearly all actives have a fitted effect of over 15% in size. As to conditions: VM7Luc4E2 cells, ERE-luciferase, +ICI-182,780, 22 h; series mostly up to 92.4 µM. The text has this: National Center for Advancing Translational Sciences [NCATS] NIH Chemical Genomics Center [NCGC] U.S. Environmental Protection Agency [EPA] National Institutes of Environmental Health Sciences [NIEHS] National Toxicology Program [NTP] Assay overview: Estrogen receptor (ER), a member of nuclear hormone receptor plays an important role in development, metabolic homeostasis and reproduction. Two subtypes of ER, ER-alpha and ER-beta, have similar expression patterns with some uniqueness in both types. Endocrine disrupting chemicals (EDCs) and their interactions with steroid hormone receptors like ER causes disruption of normal endocrine function. Therefore, it is important to understand the effect of environmental chemicals in ER signaling pathway. For identifying ER agonists, VM7Luc4E2 cell line has been used in the current assay. VM7Luc4E2 cell line (provided by Denison MS, University of California) endogenously expresses full-length ER-alpha and is stably transfected with a plasmid containing four estrogen responsive elements (ERE) upstream of a luciferase reporter gene. This current screening for measuring luciferase reporter gene activity using VM7Luc4E2 cells against Tox21 10K library collection is a confirmation study on agonist mode screening in presence of ER-antagonist (ICI-182,780) at 10.0nM final concentration.
Chain of Estrogen receptor (Homo sapiens) (P03372 whole entry, looked up): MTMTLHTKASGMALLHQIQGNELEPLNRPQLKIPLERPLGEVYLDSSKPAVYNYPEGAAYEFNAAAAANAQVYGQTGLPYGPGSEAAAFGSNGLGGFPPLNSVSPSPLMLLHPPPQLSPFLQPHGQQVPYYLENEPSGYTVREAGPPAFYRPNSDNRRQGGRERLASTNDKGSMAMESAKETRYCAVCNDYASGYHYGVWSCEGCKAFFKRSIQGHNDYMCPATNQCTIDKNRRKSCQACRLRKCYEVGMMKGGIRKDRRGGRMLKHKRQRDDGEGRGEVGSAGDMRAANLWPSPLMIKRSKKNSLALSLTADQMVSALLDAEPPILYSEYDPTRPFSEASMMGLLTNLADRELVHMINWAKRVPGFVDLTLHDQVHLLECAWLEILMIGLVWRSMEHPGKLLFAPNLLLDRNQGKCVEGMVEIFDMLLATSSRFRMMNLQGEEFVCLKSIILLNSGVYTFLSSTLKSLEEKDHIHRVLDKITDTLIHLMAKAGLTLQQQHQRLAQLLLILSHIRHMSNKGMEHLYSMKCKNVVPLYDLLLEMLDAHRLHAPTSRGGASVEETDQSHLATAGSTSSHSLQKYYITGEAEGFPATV
Assay Protocol Summary: VM7Luc4E2 cells were cultured in phenol red free assay medium containing 10% charcoal stripped FBS for 5 days prior to the assay. The cells were dispensed at 4,000 cells in 4uL of assay medium per well into white wall/solid-bottom 1536-well plates (Corning Life Sciences, Corning, NY) using a Multidrop Combi (Thermo Fisher Scientific Inc., Waltham, MA) dispenser. After the assay plates were incubated at 37C and 5% CO2 for 24hr, 1uL of 10.0nM (final concentration) ICI-182,780 or assay buffer was added using two separate tips of Flying Reagent Dispenser (FRD, Aurora Discovery, San Diego, CA). Then 23nL of compounds dissolved in DMSO at 15 concentrations and positive controls or DMSO only was transferred to the assay plates by a Pintool station (Wako, San Diego, CA). The assay plates were incubated at 37C and 5% CO2 for 22hr. For luciferase read, 4uL/well ONE-Glo reagent (Promega Corporation, Madison, WI) was added to each well using FRD and after 30min incubation at room temperature, luminescence signal was measured on ViewLux plate reader (PerkinElmer, Shelton, CT).
Background: Quantitative high-throughput screening tests each substance at several concentrations.
For `CN(C)Cc1cc(CN(C)C)c(O)c(CN(C)C)c1`, the Potency entry is “inactive”.

As for `COCCOCCOC`, the Potency entry is “inactive”.

Turning to `CN(C)C=O`, the Potency entry is “inactive”.

Take `N[C@@H](Cc1c[nH]c2ccc(O)cc12)C(=O)O`: the Potency result was “inactive”.

Regarding `CCN1CCCC1=O`, the Potency result was “inactive”.

Take `OCCCc1ccccc1`: the Potency result is “inactive”.

Consider `CCn1cc(C(=O)O)c(=O)c2ccc(C)nc21`, for which the Potency entry is “inactive”.

For the compound `Nc1ccc(N=Nc2ccccc2)c(N)n1`, the Potency was 1.93 µM (active) and 3.76 µM (active).

For `C=C(C)OC(C)=O`, the Potency result was “inactive”.

For `C[C@]12C=CC(=O)C=C1CC[C@@H]1[C@@H]2C(=O)C[C@@]2(C)[C@H]1CC[C@]2(O)C(=O)CO`, the Potency result is “inactive”.

As for `c1ccc2[nH]c(-c3cscn3)nc2c1`, the Potency entry was “inactive”.

As for `NC(N)=NC(N)=NCCc1ccccc1`, the Potency result is “inactive”.

Consider `COC(=O)c1ccc(C=O)cc1`, for which the Potency entry was “inactive”.

On to `COC(=O)C1CCC(C(=O)OC)CC1` (stereo not given), for which the Potency result was “inactive”.

`CN/C(=C\[N+](=O)[O-])NCCSCc1ccc(CN(C)C)o1`: the Potency result is “inactive”.

With `C=C(C)C(N)=O`, the Potency entry is “inactive”.

Take `COc1ccccc1NC(=O)CC(C)=O`: the Potency result is “inactive”.

Take `Cc1cccc(C)c1O`: the Potency entry was “inactive”.

For the compound `CCOC(=O)C(C)(C)Oc1ccc(Cl)cc1`, the Potency entry was “inactive”.

Regarding `C#C[C@]1(O)CC[C@H]2[C@@H]3CCC4=CC(=O)CC[C@@H]4[C@H]3CC[C@@]21CC`, the Potency was 6.87 µM (active) and 8.63 µM (active) and 8.41 µM (active).

In the case of `COc1cc(C=O)ccc1O`, the Potency result is “inactive”.

As for `COc1ccccc1O`, the Potency result is “inactive”.

Take `COc1ccc(C(=O)c2ccccc2)c(O)c1`: the Potency result was “inactive”.

`C=CC(=O)NC(C)(C)CS(=O)(=O)O`: the Potency entry is “inactive”.

For `CC1=NN(c2ccccc2)C(=O)C1`, the Potency result is “inactive”.

`OC[C@@H](O)[C@@H](O)[C@H](O)[C@H](O)CO`: the Potency entry is “inactive”.

As to `CC(=O)OC/C=C(C)/C=C/C=C(C)/C=C/C1=C(C)CCCC1(C)C`, the Potency entry was “inactive”.

As for `Cc1cccc2ccccc12`, the Potency entry is “inactive”.

Take `CC(=O)/C=C/C1=C(C)CCCC1(C)C`: the Potency result is “inactive”.

On to `Cc1c(N(C)C)c(=O)n(-c2ccccc2)n1C`, for which the Potency entry is “inactive”.

Regarding `COc1cc2c(c(OC)c1OC)-c1ccc(OC)c(=O)cc1[C@@H](NC(C)=O)CC2`, the Potency entry was “inactive”.

Take `CC(C)(C)CC(C)(C)c1ccc(O)c(-n2nc3ccccc3n2)c1`: the Potency result is “inactive”.

`CCCCCCCCOc1ccc(C(=O)c2ccccc2)c(O)c1`: the Potency entry is “inactive”.

With `NC(=O)N1c2ccccc2C=Cc2ccccc21`, the Potency entry was “inactive”.

As to `CC1(C)O[C@@H]2[C@@H](CO[C@@]3(COS(N)(=O)=O)OC(C)(C)O[C@@H]23)O1`, the Potency entry is “inactive”.

With `CCCCCCCCCCCCCC(=O)OC(C)C`, the Potency entry was “inactive”.

Turning to `CC(=O)CCC(C)C`, the Potency result was “inactive”.

`Oc1cccc(O)c1`: the Potency result is “inactive”.

`Cc1cnc(NC(=O)C2=C(O)c3ccccc3S(=O)(=O)N2C)s1`: the Potency result was “inactive”.

Consider `CCCCOC(=O)CCCCCCCCC(=O)OCCCC`, for which the Potency entry is “inactive”.

These data come from PubChem BioAssay (Tox21).
